Where “and” joins values, the source holds several entries; their conditions need not be identical. Identical values can stand only once. In all, about 5,500 compounds went through this assay and about 2,000 (36%) were called active. Another 18% or so got no clear call; they are omitted. Cut-off read from the data, not from the text of the source: active = normalized growth mostly below about 0.91 (no sharp cut-off); inconclusive = no clear call, values can overlap the other calls; inactive = mostly above about 0.92. This is one part of the list.
Assay: chemical genetic growth profiling, strain panel (AID 1159580);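 note: tested at 20 µM; growth read once vehicle control cultures reached saturation at 30 °C; 1 = growth at the plate median or of vehicle wells; lower values mean less growth of the strain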
Details: S. cerevisiae deletion strains, growth OD

Measured: normalized growth

O=C(O)/C=C(\CC(=O)O)C(=O)O
inactive: locus YAL013W, strain DEP1, stronger effect = lower value 0.995 | locus YAL021C, strain ccr4, stronger effect = lower value 0.998 | locus YAL026C, strain drs2, stronger effect = lower value 1 | locus YAL030W, strain snc1, stronger effect = lower value 0.993 | locus YBL061C, strain skt5, stronger effect = lower value 0.994 | locus YBR009C, strain hhf1, stronger effect = lower value 1 | locus YBR021W, strain FUR4, stronger effect = lower value 0.981 | locus YBR023C, strain chs3, stronger effect = lower value 0.992 | locus YBR171W, strain sec66, stronger effect = lower value 0.989 | locus YBR229C, strain ROT2, stronger effect = lower value 0.993 | locus YBR231C, strain swc5, stronger effect = lower value 0.998 | locus YBR279W, strain paf1, stronger effect = lower value 1.01 | locus YCL011C, strain gbp2, stronger effect = lower value 1 | locus YCL016C, strain dcc1, stronger effect = lower value 1.01 | locus YCL029C, strain bik1, stronger effect = lower value 0.968 | locus YCL061C, strain MRC1, stronger effect = lower value 0.987 | locus YCL069W, strain vba3, stronger effect = lower value 1 | locus YCR088W, strain abp1, stronger effect = lower value 0.99 | locus YDL005C, strain med2, stronger effect = lower value 0.98 | locus YDL035C, strain GPR1, stronger effect = lower value 1 | locus YDL040C, strain nat1, stronger effect = lower value 0.985 | locus YDL074C, strain BRE1, stronger effect = lower value 0.998 | locus YDL101C, strain DUN1, stronger effect = lower value 1 | locus YDL134C, strain PPH21, stronger effect = lower value 1.01 | locus YDL185W, strain tfp1, stronger effect = lower value 1 | locus YDL192W, strain arf1, stronger effect = lower value 0.997 | locus YDR001C, strain nth1, stronger effect = lower value 0.995 | locus YDR069C, strain doa4, stronger effect = lower value 1.01 | locus YDR101C, strain arx1, stronger effect = lower value 0.991 | locus YDR137W, strain rgp1, stronger effect = lower value 1.02 | locus YDR159W, strain sac3, stronger effect = lower value 0.96 | locus YDR162C, strain NBP2, stronger effect = lower value 1.05 | locus YDR195W, strain ref2 0.969 | locus YDR297W, strain sur2, stronger effect = lower value 0.996 | locus YDR318W, strain mcm21, stronger effect = lower value 0.981 | locus YDR334W, strain swr1, stronger effect = lower value 0.981 | locus YDR335W, strain msn5, stronger effect = lower value 0.999 | locus YDR388W, stronger effect = lower value 0.973 | locus YDR392W, strain spt3, stronger effect = lower value 0.992 | locus YDR502C, strain sam2, stronger effect = lower value 0.984 | locus YEL003W, strain gim4, stronger effect = lower value 1 | locus YEL037C, strain rad23, stronger effect = lower value 0.994 | locus YEL061C, strain CIN8 (second series), stronger effect = lower value 1 | locus YEL061C, strain CIN8, stronger effect = lower value 0.996 | locus YER015W, strain faa2, stronger effect = lower value 0.998 | locus YER016W, strain bim1, stronger effect = lower value 0.984 | locus YER110C, stronger effect = lower value 0.982 | locus YER111C, strain swi4, stronger effect = lower value 0.991 | locus YER155C, strain BEM2 (second series), stronger effect = lower value 0.983 | locus YER155C, strain BEM2, stronger effect = lower value 0.989 | locus YER167W, strain BCK2, stronger effect = lower value 0.978 | locus YFR010W, strain ubp6, stronger effect = lower value 0.991 | locus YGL078C, strain dbp3, stronger effect = lower value 0.984 | locus YGL086W, strain mad1, stronger effect = lower value 0.987 | locus YGL167C, strain pmr1, stronger effect = lower value 0.986 | locus YGL173C, strain kem1, stronger effect = lower value 0.997 | locus YGL227W, strain vid30, stronger effect = lower value 0.98 | locus YGL240W, strain doc1, stronger effect = lower value 0.974 | locus YGL248W, strain PDE1, stronger effect = lower value 1.03 | locus YGL253W, strain hxk2, stronger effect = lower value 1 | locus YGR135W, strain pre9, stronger effect = lower value 1.02 | locus YGR252W, strain gcn5, stronger effect = lower value 1.03 | locus YHR013C, strain ard1, stronger effect = lower value 0.999 | locus YHR027C, strain rpn1, stronger effect = lower value 0.993 | locus YHR030C, strain SLT2, stronger effect = lower value 0.987 and 1.01 | locus YHR079C, strain IRE1 (second series), stronger effect = lower value 0.968 | locus YHR079C, strain IRE1, stronger effect = lower value 1.01 | locus YHR094C, strain hxt1, stronger effect = lower value 0.968 | locus YHR129C, strain ARP1, stronger effect = lower value 1 | locus YHR142W, strain chs7, stronger effect = lower value 1.01 | locus YHR200W, strain rpn10, stronger effect = lower value 0.991 | locus YIL066C, strain RNR3, stronger effect = lower value 1.01 | locus YIL073C, strain SPO22, stronger effect = lower value 0.952 | locus YIL125W, strain kgd1, stronger effect = lower value 0.979 | locus YIR030C, strain dcg1, stronger effect = lower value 0.97 | locus YJL092W, strain hpr5, stronger effect = lower value 0.994 | locus YJL095W, strain BCK1 (second series), stronger effect = lower value 0.997 | locus YJL095W, strain BCK1, stronger effect = lower value 1.05 and 1 | locus YJL115W, strain asf1, stronger effect = lower value 0.998 | locus YJL129C, strain trk1, stronger effect = lower value 0.996 | locus YJL134W, strain LCB3, stronger effect = lower value 0.993 | locus YJL154C, strain vps35, stronger effect = lower value 0.994 | locus YJL164C, strain tpk1, stronger effect = lower value 1.02 | locus YJL166W, strain qcr8, stronger effect = lower value 0.998 | locus YJL168C, strain set2, stronger effect = lower value 0.969 | locus YJL187C, strain SWE1 (second series), stronger effect = lower value 1.02 | locus YJL187C, strain SWE1, stronger effect = lower value 0.997 | locus YJR043C, strain POL32, stronger effect = lower value 1 | locus YJR066W, strain TOR1, stronger effect = lower value 0.972 | locus YJR075W, strain HOC1, stronger effect = lower value 1.03 | locus YKL009W, strain mrt4, stronger effect = lower value 0.957 | locus YKL068W, stronger effect = lower value 0.981 | locus YKL085W, strain MDH1 (second series), stronger effect = lower value 0.989 | locus YKL085W, strain MDH1, stronger effect = lower value 0.989 | locus YKL160W, strain elf1, stronger effect = lower value 0.993 | locus YKR001C, strain vps1, stronger effect = lower value 0.956 | locus YKR026C, strain gcn3, stronger effect = lower value 0.993 | locus YKR091W, strain srl3, stronger effect = lower value 0.999 | locus YLL001W, strain dnm1, stronger effect = lower value 1.01 | locus YLL026W, stronger effect = lower value 0.988 | locus YLL041C, strain sdh2, stronger effect = lower value 1 | locus YLR027C, strain aat2, stronger effect = lower value 0.996 | locus YLR039C, strain RIC1, stronger effect = lower value 1.02 | locus YLR058C, strain SHM2, stronger effect = lower value 1.01 | locus YLR102C, strain apc9, stronger effect = lower value 0.974 | locus YLR113W, strain HOG1, stronger effect = lower value 1.01 | locus YLR221C, strain rsa3, stronger effect = lower value 0.976 | locus YLR258W, strain gsy2, stronger effect = lower value 0.986 | locus YLR262C, strain YPT6 (second series), stronger effect = lower value 1.01 | locus YLR262C, strain YPT6, stronger effect = lower value 1.02 | locus YLR268W, strain sec22, stronger effect = lower value 0.977 | locus YLR320W, strain mms22, stronger effect = lower value 0.982 | locus YLR330W, strain CHS5, stronger effect = lower value 0.99 | locus YLR342W, strain FKS1 (second series), stronger effect = lower value 0.99 | locus YLR342W, strain FKS1, stronger effect = lower value 0.987 | locus YLR357W, strain rsc2, stronger effect = lower value 0.991 | locus YLR370C, strain arc18, stronger effect = lower value 0.997 | locus YLR371W, strain rom2, stronger effect = lower value 0.972 | locus YLR384C, strain iki3, stronger effect = lower value 0.984 | locus YLR418C, strain cdc73, stronger effect = lower value 1.01 | locus YML016C, strain PPZ1, stronger effect = lower value 0.986 | locus YML032C, strain rad52, stronger effect = lower value 0.986 | locus YML120C, strain ndi1, stronger effect = lower value 1 | locus YML124C, strain tub3, stronger effect = lower value 0.97 | locus YMR058W, strain fet3, stronger effect = lower value 0.997 | locus YMR078C, strain ctf18, stronger effect = lower value 0.975 | locus YMR125W, strain sto1, stronger effect = lower value 0.997 | locus YMR129W, stronger effect = lower value 0.996 | locus YMR205C, strain PFK2, stronger effect = lower value 1.01 | locus YMR223W, strain ubp8, stronger effect = lower value 0.996 | locus YMR231W, strain pep5, stronger effect = lower value 0.967 | locus YMR307W, strain GAS1, stronger effect = lower value 1.06 | locus YNL067W, strain RPL9B, stronger effect = lower value 1.03 | locus YNL071W, strain lat1, stronger effect = lower value 1 | locus YNL128W, strain TEP1, stronger effect = lower value 1 | locus YNL153C, strain GIM3, stronger effect = lower value 1.04 | locus YNL183C, strain NPR1, stronger effect = lower value 0.979 | locus YNL209W, strain ssb2, stronger effect = lower value 1 | locus YNL233W, strain BNI4, stronger effect = lower value 1.02 | locus YNL248C, strain rpa49, stronger effect = lower value 0.995 | locus YNL250W, strain rad50, stronger effect = lower value 0.982 | locus YNL271C, strain bni1, stronger effect = lower value 0.972 | locus YNL298W, strain CLA4, stronger effect = lower value 0.978 | locus YNL307C, strain MCK1, stronger effect = lower value 0.982 | locus YNL322C, strain KRE1 (second series), stronger effect = lower value 0.99 | locus YNL322C, strain KRE1, stronger effect = lower value 0.998 | locus YNR049C, strain mso1, stronger effect = lower value 0.992 | locus YNR052C, strain pop2, stronger effect = lower value 0.971 | locus YOL006C, strain TOP1, stronger effect = lower value 0.969 | locus YOL012C, strain htz1 0.984 | locus YOL147C, strain pex11, stronger effect = lower value 0.986 | locus YOR001W, strain rrp6, stronger effect = lower value 0.969 | locus YOR061W, strain CKA2, stronger effect = lower value 0.988 | locus YOR069W, strain VPS5, stronger effect = lower value 0.989 | locus YOR070C, strain gyp1, stronger effect = lower value 0.981 | locus YOR080W, strain dia2, stronger effect = lower value 0.985 | locus YOR083W, strain WHI5, stronger effect = lower value 1.01 | locus YOR106W, strain vam3, stronger effect = lower value 1.01 | locus YOR136W, strain idh2, stronger effect = lower value 0.98 | locus YOR144C, strain elg1, stronger effect = lower value 0.984 | locus YOR184W, strain ser1, stronger effect = lower value 0.999 | locus YOR231W, strain MKK1, stronger effect = lower value 1.05 | locus YOR265W, strain rbl2, stronger effect = lower value 0.995 | locus YOR270C, strain vph1, stronger effect = lower value 1.04 | locus YOR290C, strain snf2, stronger effect = lower value 0.964 | locus YOR316C, strain cot1, stronger effect = lower value 0.97 | locus YPL051W, strain arl3, stronger effect = lower value 0.989 | locus YPL055C, strain LGE1, stronger effect = lower value 1.03 | locus YPL078C, strain atp4, stronger effect = lower value 1 | locus YPL106C, strain sse1, stronger effect = lower value 0.997 | locus YPL240C, strain hsp82, stronger effect = lower value 0.996 | locus YPL241C, strain CIN2, stronger effect = lower value 0.993 | locus YPL256C, strain CLN2, stronger effect = lower value 1 | locus YPR119W, strain clb2, stronger effect = lower value 0.957 | locus YPR141C, strain kar3, stronger effect = lower value 0.975 | locus YPR163C, strain tif3, stronger effect = lower value 0.984 | locus YPR167C, strain met16, stronger effect = lower value 0.951 | strain wtn01, stronger effect = lower value 0.954

— PubChem BioAssay AID1159580 (chemical genetic matrix, 2015)
